Sampled rows, rich in hits. Any-hit rate of the full collection: about 2.8%.
KCNH2 3.1 inh – KCNH2 3.1 (human) potassium channel inhibition; U2OS KCNH2 3.1, thallium flux FluxOr; active compounds read low; activity change, % (tested at about 1.8 µM); actives 0.95% (n = 340,000);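 active = maximum activity change below -70%; inconclusive = maximum activity change from -70% to -50%; inactive = maximum activity change above -50%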;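 note: thallium influx rate constant from kinetic fluorescence after stimulation buffer; % is set by controls: 0 for no effect and ±100 for the full control effect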
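Virally transduced U2OS (3.1 isoform, 4 h infection in dark at RT) → overnight 37 C → FluxOr + Red40 in HBSS/HEPES, 45 min → stimulation buffer, 2 min kinetic read → rate constant vs DMSO controls.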
GLP1R ag – activates the human GLP-1 receptor; P43220; HEK293 GLP-1R CRE-luciferase, luminescence, 4-6 h; cells express a hypersensitive GLP-1R form; Potency, µM (series often up to 45.6 µM), without a hit: at the highest dose activation, actives largely listed as activators; actives 0.007% (n = 380,000); AID 624172; note: potency is the fitted concentration of half-maximal effect; % of control where 0% means no effect
HEK293 tox – cytotoxic in the GLP-1 receptor inverse agonist counter-screen | HEK293 cAMP-luciferase reporter cells, luminescence, 24 h | Potency, µM (titrated, usually from 38.3 µM), without a hit: at the highest dose activity change, negative = inhibition, usual class: inhibitors | actives 0.13% (n = 410,000);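 note: loss of luciferase light is scored as toxicity; potency is the fitted concentration of half-maximal effect; % is set by controls: 0 for no effect and ±100 for the full control effect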
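Cells in DMEM/10% Nu serum/1% pen-strep, 1536-well format. Pre-incubated 12 h, dosed with 23 nL compound, incubated a further 24 h. Luciferase detection, 12 min at room temp, luminescence.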
KCNH2 WT inh – KCNH2 (human, wildtype) channel inhibition; activity change, % at 1.84 µM; actives 0.37% (n = 340,000); Q12809; U2OS, BacMam KCNH2, thallium flux FluxOr; active compounds read low;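 active = maximum activity change below -70%; inconclusive = maximum activity change between -70% and -50%; inactive = maximum activity change above -50%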; note: % is set by controls: 0 for no effect and ±100 for the full control effect
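U2OS cells were transduced with wild-type KCNH2 virus (2.03 x 10^8 / mL) for 4 h at room temperature, then cultured overnight at 37 C. Thallium flux was read with FluxOr dye. Rate constants were normalized to DMSO controls.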
GLS inh – glutaminase GLS (human) inhibition; GLS enzymatic activity, qHTS titration; actives 0.21% (n = 410,000); AID 624170; O94925; Potency, µM (titrated, usually from 45.5 µM), inactives show at the top dose activity change, negative = inhibition, actives largely listed as inhibitors; note: potency is the fitted concentration of half-maximal effect; % is set by controls: 0 for no effect and ±100 for the full control effect
Target sequence (O94925 whole entry, looked up): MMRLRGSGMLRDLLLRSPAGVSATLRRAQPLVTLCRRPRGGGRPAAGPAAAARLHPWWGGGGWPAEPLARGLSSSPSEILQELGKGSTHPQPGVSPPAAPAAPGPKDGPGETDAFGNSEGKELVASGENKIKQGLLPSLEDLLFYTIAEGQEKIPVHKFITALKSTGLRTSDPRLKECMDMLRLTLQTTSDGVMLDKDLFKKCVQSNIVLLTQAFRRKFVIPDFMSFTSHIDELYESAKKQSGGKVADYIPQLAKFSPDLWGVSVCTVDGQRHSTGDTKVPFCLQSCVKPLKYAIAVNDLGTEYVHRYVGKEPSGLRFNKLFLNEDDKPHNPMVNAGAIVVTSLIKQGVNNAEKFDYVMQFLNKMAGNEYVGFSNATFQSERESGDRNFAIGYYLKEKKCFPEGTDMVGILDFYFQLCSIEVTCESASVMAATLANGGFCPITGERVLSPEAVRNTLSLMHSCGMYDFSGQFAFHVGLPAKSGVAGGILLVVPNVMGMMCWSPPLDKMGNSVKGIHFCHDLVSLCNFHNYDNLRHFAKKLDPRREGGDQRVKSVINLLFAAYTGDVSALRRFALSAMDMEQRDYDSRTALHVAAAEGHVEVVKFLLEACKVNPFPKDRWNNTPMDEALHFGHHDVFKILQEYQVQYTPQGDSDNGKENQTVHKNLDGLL
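Enzyme dispensed in phosphate buffer (45 mM, pH 8.2, 0.02% Tween-20), compounds pinned in, then 1 mM L-glutamine solution and the glutamate oxidase–HRP–Amplex Red mix added; fluorescence read immediately and again after 30 min at room temperature.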
GLP-1R inv ag – inverse agonists of human GLP-1 receptor. P43220. HEK293 GLP-1R CRE-luciferase, luminescence, 24 h; GLP-1R form is constitutively active. Potency, µM (highest dose often 38.3 µM), inactives show at the top dose activity change, negative = inhibition, usual class: inhibitors. actives 1.6% (n = 410,000). AID 624417; note: potency is the fitted concentration of half-maximal effect; % is set by controls: 0 for no effect and ±100 for the full control effect; nearly all actives have a fitted effect of over 55% in size
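Inverse agonists were sought by their lowering of basal cAMP reporter luciferase output in HEK293 cells stably carrying constitutively active human GLP-1R, after 24 h compound treatment.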
Numbers without * were called inactive; ? = inconclusive; . = no result shown. Unless noted, calls come from the whole dose curve; as a rule, active = well fitted curve in the direction sought with a large enough effect; inconclusive = small, poorly fitted or top-dose-only effect, or another doubt; inactive = no such curve, though single readings can be large; an effect the other way counts as inactive or inconclusive.

SMILES	KCNH2 3.1 inh	GLP1R ag	HEK293 tox	KCNH2 WT inh	GLS inh	GLP-1R inv ag
Cc1ccc(OCC(=O)NC2CC(C)(C)NC(C)(C)C2)c(C)c1	-16	-1%	12%	12	3%	?
Cc1ccc(C(C)C)c(OCC(=O)NCC2(N3CCOCC3)CCCCC2)c1	.	.	2%	.	8%	?
COc1cccc(CNC(=O)c2sc3nc4n(c(=O)c3c2C)CCC4)c1	.	.	-2%	.	0%	2%
COc1ccc(CN([C@H](CO)CC(C)C)S(=O)(=O)N(Cc2ccccc2)[C@H](CO)CC(C)C)cc1	.	-10%	?	.	-10%	4.5µM*
Cc1ccc(S(=O)(=O)NC2CCCc3ccccc32)cc1C (configuration not stated)	-26	2%	-4%	0	4%	5µM*
CC1(C)CC2CC(C)(CN2C(=O)c2cc(-c3ccc(F)cc3)on2)C1 (configuration not stated)	-25	7%	0%	0	?	?
COc1ccc(C(CC(=O)O)c2ccc3c(c2)OCO3)cc1 (configuration not stated)	10	0%	14%	8	-2%	-5%
Cc1cc(C)c2nc(N(CCCN(C)C)C(=O)c3ccc(S(=O)(=O)N4CCCCCC4)cc3)sc2c1	-29	-6%	?	26	3%	13µM*
COc1cccc(/C=N/NC(=O)C(C)n2nc(C)c([N+](=O)[O-])c2C)c1O (configuration not stated)	-2	-3%	?	-1	8%	1.8µM*
Clc1ccc(OCCCN2CCc3ccccc3C2)c(Br)c1	-15	-6%	1%	44	8%	?
Cc1c(C(=O)OC2CCCCC2)[nH]c2c1C(=O)CC(c1ccc(C(C)(C)C)cc1)C2 (configuration not stated)	.	.	3%	.	1%	0%
COC(=O)c1ccc2c(c1)C(C)(C)C(/C=C/c1ccccc1O)=[N+]2C	-10	-23%	10µM*	0	0%	?
Cc1cc(F)ccc1S(=O)(=O)Nc1ccccc1C(=O)Nc1ncn[nH]1	-1	-4%	-1%	-2	11%	?
O=C(CSc1ccc2nc(-c3ccccc3)cn2n1)Nc1ccccc1	.	1%	-16%	.	-11%	-26%
CCOc1ccc(Nc2nc(N)c3ccccc3n2)cc1	-2	-5%	-32%	-7	0%	2.2µM*
COc1ccc(Nc2nc(NCc3ccco3)nc(N/N=C/c3ccccc3F)n2)cc1	-97*	-4%	13%	-23	15%	-22%
CCN(CC)c1ccc(C(=O)Nc2cccc(F)c2)cc1	-12	25%	-29%	-38	1%	5.6µM*
Cc1cc(C)c(OCC(=O)N(Cc2ccco2)Cc2ccco2)c(C)c1	.	.	2%	.	-3%	?
CC(=O)N(C(C)=O)c1nc(-c2ccccc2)cn1/N=C/c1ccccc1	-8	1%	?	2	-13%	7.9µM*
Cn1c(NCC(O)c2ccccc2)nc2c1c(=O)n(Cc1ccc(Cl)cc1)c(=O)n2C (configuration not stated)	1	6%	-19%	1	-27%	?
CCCCN1CCc2c(c3ccccc3n2Cc2ccccc2)C1	-94*	-3%	?	?	1%	?
CC(NCc1ccc(-c2ccccc2)cc1)C(O)c1ccccc1 (configuration not stated)	-17	-5%	?	27	-3%	7.9µM*
CC1CN(C(=O)CN2C(=O)NC3(CCCCCC3)C2=O)CC(C)O1 (configuration not stated)	-90*	-14%	2%	0	-21%	5%
CCCCCCCN1CCC(=O)N([C@H](CO)Cc2ccccc2)CC1	-109*	-1%	-4%	?	-11%	?
CCOC(=O)c1scc(-c2ccc(C)cc2)c1S(=O)(=O)N1CCN(c2ccccc2F)CC1	.	.	34%	.	-6%	7.9µM*
SMILES	KCNH2 3.1 inh	GLP1R ag	HEK293 tox	KCNH2 WT inh	GLS inh	GLP-1R inv ag
Cc1[nH]c(C)c(S(=O)(=O)N2c3ccccc3CC2C)c1C(=O)N1CCCCC1 (configuration not stated)	3	1%	-14%	7	-1%	-34%
CC(C)c1cnc2c(c1SCC(=O)Nc1cccc([N+](=O)[O-])c1)c(=O)n(C)c(=O)n2C	.	.	-10%	.	7%	15%
COc1ccc(OC)c(CNC(=O)NCc2noc3ccc(C)cc23)c1	.	.	-10%	.	-1%	7%
CCCCCCCCN1C(=O)[C@H](CC(=O)NCc2cccc(C(F)(F)F)c2)C[C@@]2(C(=O)OC)CCCCC=C12	.	3%	?	.	-7%	10µM*
CCOc1ccc(C2c3[nH]c4ccccc4c3CCN2C(=O)CCC2CCCC2)cc1 (configuration not stated)	.	.	1%	.	0%	1.3µM*
CCOC(=O)c1c(C)[nH]c(C)c1S(=O)(=O)NC(C)Cc1ccco1 (configuration not stated)	-80*	11%	-7%	5	-7%	-18%
O=S(=O)(Cc1ccc(Cl)cc1)NCc1cccnc1	-78*	-5%	5%	-9	-2%	-4%
CCC(=O)N1CCCC(C(=O)NCc2ccc(C(C)C)cc2)CC1 (configuration not stated)	.	0%	0%	.	4%	6%
O=C(CSc1ccc(-c2ccccn2)nn1)NCc1ccc(F)cc1	1	2%	3%	6	0%	15%
Cc1cc(C[n+]2ncsc2N)c2ncccc2c1	-9	4%	-2%	0	-4%	-12%
CC(C)CCn1c(=O)c2sccc2n2c(CCCC(=O)NCc3ccc(F)cc3)nnc12	.	.	0%	.	-7%	-6%
COc1ccc(Cl)cc1NC(=O)c1cc(-c2ccccc2O)n[nH]1	-4	-4%	15%	-8	20%	-20%
O=C(CSCc1ccc(F)cc1)NCc1ccc2c(c1)OCO2	-10	3%	-2%	-6	0%	?
Cc1ccc(CSC2=Nc3ccccc3C3=NC(CCC(=O)NC4CCCCC4)C(=O)N23)cc1 (configuration not stated)	.	.	-1%	.	-2%	?
